FAS TE block = FAS thioesterase domain inhibitors, primary screen, biochemical, fluorescence intensity, uHTS | inhibition, % at 15 µM | recombinant FAS-TE, OMFH fluorogenic substrate, fluorescence endpoint | 360,000 compounds, 0.67% hits | Fatty acid synthase (Homo sapiens), P49327;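 active = compounds whose normalised, plate-corrected inhibition of enzyme fluorescence in the single-dose primary screen is 50% or more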;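 also: 0% = DMSO with enzyme and 100% = substrate without enzyme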
GC-A act = GC-A stimulated cGMP production enhancers – HEK293 GC-A cells, cGMP TR-FRET, EC30 ANP, primary screen; 0% at EC30 ANP, 100% saturating ANP; Atrial natriuretic peptide receptor 1 (Homo sapiens), P16066; 370,000 compounds, 0.14% hits; activation, % at 10 µM; in the data active = activation above about 40%
NPR2 activator = human GC-B receptor activators, primary screen, HEK293 GC-B cells, cGMP TR-FRET, EC30 CNP. Atrial natriuretic peptide receptor 2 (Homo sapiens), P20594. 0% at EC30 CNP, 100% saturating CNP. activation, % at 10 µM. 370,000 compounds, 0.11% hits;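 active = activation at 10 µM reaching about 35% in either raw or pattern-adjusted values, limit read from the data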
aDG glyco act = activators of alpha-DG glycosylation, primary screen, uHTS, Pro5-aDG cells, AlphaScreen. alpha-DG glycosylation AlphaScreen (IIH6); 0% Pro5, 100% B10-LARGE cell signal. activation, % at 10 µM. 360,000 compounds, 0.22% hits;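 active = activation of at least 8% versus controls, or a plate z-score of at least 8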;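 also: Pro5 are CHO cells carrying HIG-tagged alpha-DG that lacks glycosylation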
FAS-TE conf = FAS thioesterase domain inhibitors, confirmation, biochemical, fluorescence intensity, single concentration; shares compounds with FAS TE block; recombinant FAS-TE, OMFH fluorogenic substrate; inhibition, % at 15 µM; 2,300 compounds, 45% hits; AID 624325, 2012;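 active = compounds inhibiting the enzyme by at least 50% at 15 µM in any one of the replicates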;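 also: 0% = enzyme with DMSO only and 100% = wells lacking enzyme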
* hit, by the source's call; / = no result given. A selection: hits, their analogues and other compounds. The true share with any hit is near 1.1%.

SMILES | FAS TE block | GC-A act | NPR2 activator | aDG glyco act | FAS-TE conf
COc1ccc(C(=O)CC2(O)C(=O)N(CN3CCOCC3)c3ccc(Br)cc32)cc1 (stereo not drawn) | / | -1 | -1 | / | /
CC(C)(C)N1C(=O)[C@H]2[C@@H](c3ccc(Br)cc3)N3C(=O)N(c4cccc(F)c4)C(=O)[C@@]3(Cc3ccccc3)[C@H]2C1=O | 92* | -3 | -6 | 1 | 36*
Cc1cc2c(c(=O)n1Cc1cccnc1)C(c1cccs1)C(C#N)=C(N)O2 (stereo not drawn) | 2 | -5 | -1 | 0 | /
Cc1onc(-c2c(Cl)cccc2Cl)c1-c1nc2cc(Cl)ccc2c(=O)o1 | 54* | -14 | -7 | 0 | 3
Cc1ccc(S(=O)(=O)N2C[C@H]3[C@H]4C(=O)N(c5ccccc5)C(=O)[C@H]4CC(=O)[C@H]3[C@@H]2c2ccc(Cl)cc2)cc1 | 41 | -5 | -2 | 0 | /
Cc1ccc(NC(=S)N=Nc2c(O)n(C)c3ccc(S(=O)(=O)N4CCOCC4)cc23)cc1 | 59* | 9 | 2 | 0 | 27
CC(=O)c1cc(-c2cccc(C(C)C)c2)c(=O)n2c1CCC2 | / | -1 | -6 | / | /
Nc1[nH]c(C(=O)c2ccc(Br)cc2)c(-c2ccc(Cl)cc2Cl)c1C(=O)NCCc1c[nH]c2ccccc12 | / | -3 | 3 | / | /
Cc1ccc(-n2c(SCC(=O)c3ccccc3Br)nnc2-c2ccncc2)cc1 | / | -6 | -11 | / | /
CCN(CC)C(=O)CC[C@@H]1CC[C@]2(CCCN(Cc3ccc(Br)cc3)C2)O1 | / | -3 | -8 | / | /
O=C(O)CCN(CC(=O)c1ccc(Cl)cc1)S(=O)(=O)c1ccc([N+](=O)[O-])cc1 | 75* | 4 | 4 | 0 | 72*
C[C@@H]1COc2cccc(F)c2S(=O)(=O)N1C | / | 1 | -3 | / | /
C[C@@]12C(=O)N(Cc3ccc(F)cc3)CC(=O)N1[C@H]1c3cc(Cl)ccc3OC[C@@H]1[C@@H]2c1ccccc1 | 84* | -6 | -11 | 0 | 37
CCOc1cc(/C=N/Nc2nc(N3CCCCC3)nc(N3CCCCC3)n2)ccc1OC(=O)c1ccco1 | 71* | -2 | -1 | 0 | 2
COc1ccccc1-n1c(=O)c(C#N)c(-c2ccc([N+](=O)[O-])cc2)c2cc(C(=O)c3ccccc3O)cnc21 | 89* | -5 | -2 | 0 | 14
COc1ccc2cc(C3CC(c4ccco4)=NN3S(C)(=O)=O)c(Cl)nc2c1 (stereo not drawn) | -3 | -1 | 1 | 0 | /
COC(=O)c1ccc(NC(=O)c2nc(S(=O)(=O)Cc3cccc(C)c3)ncc2Cl)cc1 | 55* | 9 | 3 | 0 | 29
COc1ccc(NC(=O)C(CCCCNC(=O)OC(C)(C)C)NC(=O)OCc2ccccc2)cc1 (stereo not drawn) | -6 | -3 | 5 | 0 | /
CN(C)S(=O)(=O)c1ccc(N2CCCC2)c(C(=O)Nc2nc(-c3ccc(F)cc3)cs2)c1 | 56* | 8 | 17 | 0 | 24
C=CCn1c(SCC(=O)N(C)C)nc2cc(C(=O)O)ccc2c1=O | -1 | -3 | 1 | 0 | /
O=[N+]([O-])c1ccc(Sc2n[nH]c(-c3ccccc3)n2)nc1 | 52* | -4 | 5 | 0 | 64*
COC(=O)C1=C(C)N(Cc2cccc(C(F)(F)F)c2)C(=NCc2ccc(OC)cc2)NC1c1ccccc1C(F)(F)F (stereo not drawn) | / | -11 | 0 | / | /
COc1ccccc1-c1cc(SC)c(C#N)c(=O)o1 | 55* | 6 | -1 | 0 | 47*
O=C(c1ccccc1)c1nc2ccccc2n(CCCn2c(=O)c(C(=O)c3ccccc3)nc3ccccc32)c1=O | 60* | -5 | 1 | 0 | 17
O=C(CSc1nnc(-c2cccnc2)n1-c1ccc(Cl)cc1)Nc1ccc(S(=O)(=O)Nc2nccs2)cc1 | / | 0 | 1 | / | /
O=C(Oc1ccc(N(Cc2cccs2)C2=NS(=O)(=O)c3ccccc32)cc1)c1ccccc1 | 60* | 1 | 9 | 0 | -8
Cc1cc(C)cc(NC(=O)OC2CC3CC2[C@H]2CCCCN2[C@H]3Cc2ccccc2)c1 (stereo partly drawn) | / | -9 | -2 | / | /
COc1ccc2c(c1)OC[C@H]1[C@H]2N2C(=O)c3cc(F)ccc3NC(=O)[C@@]2(C)[C@H]1c1ccccc1 | 74* | 2 | -6 | 1 | 2
COc1ccc(C2CC(c3ccc(Cl)cc3)=NN2C(=O)c2cccc([N+](=O)[O-])c2)cc1 (stereo not drawn) | 29 | 8 | 2 | 0 | /
